Test results published in PubChem BioAssay AID624134 (Broad Institute, 2012).
Out of some 1,600 compounds screened, about 1,100 (69%) were called active. So high a share suggests a set chosen from earlier hits. These entries were drawn from the full list. Potency and affinity values are given separately. Inconclusive results are not listed. A number with no mark means an inactive call.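 Rule for the calls: active = signal drop with fitted half-maximal concentration no higher than twice the top valid tested concentration; inconclusive = flat curve with 30 to 70% signal loss, or poor fit; inactive = the rest, including signal rises and flat curves within 30%.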

Assay: HepG2 cell cytotoxicity, dose response, cytotoxicity control for Shn3 inhibitor project, CellTiter-Glo, cherry-picked (AID 624134);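 note: 0% = median of neutral control wells and -100% = median of positive control wells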
Settings: HepG2 viability, CellTiter-Glo ATP luminescence, 48 h; series mostly up to 35 µM; activity change, negative = cytotoxicity: at the top concentration

Compound	activity change, negative = cytotoxicity [%]
CC1CN(C(=O)CCc2cc(C(C)(C)C)c(O)c(C(C)(C)C)c2)CC(C)O1 (stereo unspecified)	-3.37
CCOc1ccc(Cn2nnc(C(=O)Nc3cc(OC)cc(OC)c3)c2N)cc1	-16.3
Cc1onc(-c2ccccc2Cl)c1C(=O)N(C)C1CCCCC1	-13.7
Cc1onc(-c2c(Cl)cccc2Cl)c1C(=O)N[C@@H]1C(=O)N2[C@@H]1SC(C)(C)[C@@H]2C(=O)O	2.2
COCc1c(C(=O)Nc2cccc(S(=O)(=O)N3CCCCC3)c2)oc2ccccc12	-16.8
COc1ccc(NC(=O)CCOc2cc(C)ccc2C)cc1S(=O)(=O)N1CCCCC1	-20.7
O=C(CSc1nnc(-c2ccc(Cl)cc2Cl)n1C1CCCCC1)N1CCCC1	-3.6
COC(=O)c1cn(NC(=O)c2cc([N+](=O)[O-])ccc2F)c(=O)c2ccccc12	-7.42
CCCCN1C2=NCCCN2c2cc(C)c(C)cc21	-12.8
CCN(CC)C(=O)[C@H]1C[C@H](CC(=O)NC/C=C(\C)CCC=C(C)C)C(=O)N2CCc3c([nH]c4cc(CCC(=O)N(C)C)ccc34)[C@]12C	1.03
COCCN1Cc2cccc(C(=O)Nc3ccc4c(c3)OCCO4)c2C1=O	-11.9
Cc1ccc(CNC(=O)c2cc(-c3ccccc3C)nn2CC2CC(c3cccnc3)=NO2)cc1 (stereo unspecified)	-8.82
COc1cc(NC(=O)c2cc3c(Cl)nc4ccccc4c3s2)cc(OC)c1OC	-12.9
COc1ccc(N2C(=O)C(CC(=O)Nc3ccccc3)N(Cc3ccc(OC)c(OC)c3)C2=O)cc1 (stereo unspecified)	8.78
COC(=O)c1ccccc1NC(=O)c1nc(S(=O)(=O)Cc2ccccc2)ncc1Cl	2.89
CCS(=O)(=O)c1ncc(Cl)c(C(=O)Nc2ccccc2OC)n1	1.02
Cc1cccc(CS(=O)(=O)c2ncc(Cl)c(C(=O)Nc3nnc(C(C)C)s3)n2)c1	-7.95
S=c1[nH]nc(COc2cccc3ccccc23)n1Cc1ccccc1	-3.17
COC(=O)c1ccc(COC(=O)c2[nH]c(C)c(C(C)=O)c2C)o1	-4.96
CCCc1nnc(NC(=O)c2nc(S(=O)(=O)Cc3ccc(C)cc3)ncc2Cl)s1	-3.17
CCc1nnc(NC(=O)c2nc(S(=O)(=O)Cc3cccc(C)c3)ncc2Cl)s1	-14.1

Compound	activity change, negative = cytotoxicity [%]
CN(C)S(=O)(=O)c1cccc(N=c2scc(-c3ccc4c(c3)NC(=O)CO4)n2CC2CCCO2)c1 (stereo unspecified)	-15.4
CC(C)(C)C(=O)Nc1cc(S(=O)(=O)N2CCCCC2)ccc1N1CCCCC1	0.395
Cc1ccc(-c2nc3ncccc3o2)cc1NC(=O)c1sc2ccccc2c1Cl	-3.4
Cc1ccc2cc(CN(CC3CCCO3)C(=O)NC3CCCCC3)c(=O)[nH]c2c1C (stereo unspecified)	0.111
Cc1ccc(C(=O)N2CCN(C)CC2)cc1S(=O)(=O)N1CCCCCC1	8.18
COc1ccc(C(=O)OCC(=O)Nc2ccc3[nH]c(=O)[nH]c3c2)cc1	-7.95
O=C(OCCN1C(=O)c2cccc3c(N4CCOCC4)ccc(c23)C1=O)c1ccccc1Cl	2.34
Cc1cccc(C(C)(C)C)c1OCCN1CCCC1	1.96
CCOC(=O)Cc1csc(SCC(=O)c2c(N)n(CC(C)C)c(=O)n(C)c2=O)n1	-10.9
S=C(Nc1ccccc1)Nc1ccc(OCc2ccc(Cl)cc2Cl)cc1	42
COc1ccc2c(c1)c(CC(=O)Nc1cc(C)ccc1C)c(C)n2C(=O)c1ccc(Cl)cc1	-11.7
CCCCN1CC(COCc2ccccc2)Oc2cccc(Oc3cc(C)c(C)c(C)c3)c2S1(=O)=O (stereo unspecified)	-10.9
O=C(CSc1nc(C(F)(F)F)cc(=O)[nH]1)N1CCCC1	-6.06
Clc1ccc(-c2cc(-c3nnc4n3CCCCC4)c3ccccc3n2)cc1	-33.7
Oc1c(CN2CCN(c3ccccc3)CC2)cc(Br)c2cccnc12	-23.7
Cc1cc(CN2CCOCC2)c(O)c(C2(C)CCCCC2)c1	12.9
Cc1ccnc(N/C=C(/NC(=O)c2ccccc2)C(=O)N/N=C\c2ccc(F)cc2)n1	-1.6
CCS(=O)(=O)c1ccc2oc(SCC(=O)N3CCCCC3)nc2c1	-4.82
Oc1ccc(-c2csc(Nc3cccc4ccccc34)n2)cc1O	-12.1
O=C(Cn1cc(C(=O)c2ccco2)c2ccccc21)Nc1ccccc1F	-32.2
CCC(=O)c1cn(CC(=O)Nc2ccccc2Cl)c2ccccc12	-8.14

Compound	activity change, negative = cytotoxicity [%]
NS(=O)(=O)c1ccc(CNC(=S)NC(=O)c2ccco2)cc1	-1.37
Cc1ccc(-c2nnc(N3CCC(C)CC3)c3ccccc23)cc1C	-27.1
C[C@@H]1CN([C@H](C)CO)C(=O)c2cc(Br)cnc2O[C@H]1CN(C)C(=O)Cc1ccncc1	-4.74
Cc1cc(C(=O)COC(=O)c2ccccc2Br)c(C)n1CC1CCCO1 (stereo unspecified)	-0.177
CCOC(=O)C1CCN(C(=O)c2sc3nc(C)nc(N4CCC(C)CC4)c3c2C)CC1	4.07
CN(C(=O)CSc1nc(-c2cccs2)nc2ccccc12)C1CCS(=O)(=O)C1 (stereo unspecified)	-9.43
CC(C)=CCC/C(C)=C/CNC(=O)C[C@H]1C[C@H](C(=O)N(C(C)C)C(C)C)[C@@]2(C)c3[nH]c4cc(CCC(=O)N(C)C)ccc4c3CCN2C1=O	6.25
CS(=O)(=O)c1ccc(Sc2nc3ccccc3s2)c([N+](=O)[O-])c1	-9.91
O=[N+]([O-])c1cc(S(=O)(=O)C(F)(F)F)ccc1Sc1nc2ccccc2s1	-14.7
N#C/C(=C(\O)Cc1ccccc1)c1nc2ccccc2[nH]1	-17.9
C=CCOC(=O)C1=C(C)N=C2SCCC(=O)N2C1c1cccs1 (stereo unspecified)	6.99
CC(=O)O[C@H]1CC[C@@]2(C)C(=CC[C@H]3[C@@H]4CC[C@H](C(C)=O)[C@@]4(C)CC[C@@H]32)C1	0.073
C=CCNc1nc(N2CCOCC2)c(C#N)c2c1CN(C)CC2	-15
CC(=O)N1CCOc2cc(S(=O)(=O)NCc3ccc(F)cc3)c(C)cc21	-9.5
C[C@@H]1CN([C@H](C)CO)C(=O)CCCn2nncc2CO[C@H]1CN(C)S(=O)(=O)c1ccc2c(c1)OCCCO2	-15.3
CCn1nnc2cc(C(=O)Nc3cc(Cl)ccc3C)ccc21	10.6
O=C(Sc1cccc2cccnc12)c1ccccc1Br	-2.3
CN(c1ccccc1)S(=O)(=O)c1cccc(NC(=O)CSc2nncs2)c1	-2.43
CCOc1ccc2nc(SC3CC(=O)N(c4ccc(C)cc4)C3=O)sc2c1 (stereo unspecified)	-18.3
